Values without a mark were called inactive. Results filed as inconclusive are left out. Where a call stands in place of a potency, no number is given. The source made the active and inactive calls. Unless noted, the call rests on the fitted dose curve; in most records, active means well fitted curve in the direction sought with a large enough effect; inconclusive means small, poorly fitted or top-dose-only effect, or another doubt; inactive means no such curve, though single readings can be large; an effect the other way counts as inactive or inconclusive.
Assays:
[1] = target: Lysosomal acid glucosylceramidase (Homo sapiens) (UniProt P04062); assay: Glucocerebrosidase-p2 (AID 348; in the data active means potency below about 10 µM; further: potency means the concentration at half of the fitted maximal effect); settings: purified GBA, blue fluorogenic substrate, 40 min
Method in brief: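 Normal human glucocerebrosidase (0.2 nM) with blue fluorogenic substrate (80 uM final) in citrate/phosphate pH 5.9 with 10mM sodium taurocholate, 0.01% tween-20; 40 min RT, NaOH/glycine stop; fluorescence Ex 365/Em 440; AC50 from a titration from 0.6 nM upwards.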

[2] = AP1 Signaling Pathway (AID 357; active means well fitted curve in either direction with a large enough effect, not every such curve was filed as active;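 further: ME-180 reporter cells stimulated with EGF at its EC50 level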); settings: ME-180 AP-1-bla reporter, EGF-induced, beta-lactamase ratio, 5 h; at 7.69 µM (top of the series) unless noted
Method in brief: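 Titration-series screen for positive or negative modulators of EC50 EGF-induced signaling in ME-180 cells carrying an AP-1-driven beta-lactamase reporter. After 5 hours at 37 degrees Celsius, CCF4 460nm/530nm emission ratio gave %Activity; AC50 values derived.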

[3] = target: Glucocorticoid receptor (Homo sapiens) (UniProt P04150); assay: GR-GFP Redistribution (AID 450;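 active means compounds whose dose series gives a full or clear partial fitted curve of increased nuclear translocation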; further: potency means the concentration at half of the fitted maximal effect); settings: U2OS GR-GFP nuclear translocation, laser cytometry, 2 h
[4] = target: Glucocorticoid receptor (Homo sapiens) (UniProt P04150); assay: GR-EFC Redistribution (AID 451; calls by dose curve; further: potency means the concentration at half of the fitted maximal effect); settings: CHO-K1 GR-EFC translocation, beta-gal luminescence, 2 h
Method in brief: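 Translocation of GR-ED fusion to nuclear EA restores b-gal, read by luminescence after 1 h room-temperature detection. Engineered CHO-K1 biosensor cells, 1,000/well, exposed 2 h at 37 C to titrations up to 46 uM final.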

[5] = target: Mitogen-activated protein kinase 10 (Mus musculus) (UniProt Q61831); assay: JNK3 AlphaScreen Assay (AID 530; active means well fitted curve in either direction with a large enough effect, not every such curve was filed as active;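 further: kinase came from lysate of stimulated human HepG2 cells; signal reports phosphorylation of biotinylated GST-cJun 1-79 at Ser73 with 10 µM ATP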); settings: JNK3 lysate, c-Jun phosphorylation; series mostly up to 57.1 µM
Method in brief: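 qHTS titrations with 15 min compound pre-incubation before adding ATP (10 uM final). Read-out: AlphaScreen of Ser73-phosphorylated biotin-GST-cJun using HepG2 lysate JNK3 activated by IL-1β and TNFα.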

[6] = target: 3',5'-cyclic-AMP phosphodiesterase 4B (Homo sapiens) (UniProt Q07343); assay: qHTS Assay for Inhibitors of PDE-IV (AID 607; active means well fitted activation curve with a large enough effect in the main read-out, with a control signal flat, not every such curve was filed as active); settings: HEK293 ACTOne CNG channel cells, membrane potential fluorescence; series mostly up to 22.9 µM
Method in brief: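 Live HEK293 cells with a modified cyclic nucleotide-gated (CNG) channel report intracellular cAMP via membrane-potential dye fluorescence (ex 535/em 590 nm). Endogenous PDE-IV was targeted. Compounds were tested at up to 22.9 uM final; RO 20-1724 100 uM served as control.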

[7] = target: Cytochrome P450 3A4 (Homo sapiens) (UniProt P08684); assay: qHTS Assay for Activators of Cytochrome P450 3A4 (AID 885); settings: recombinant CYP3A4, Luciferin-PPXE luminescence, 60 min; series mostly up to 57.1 µM; further: nearly all actives have a fitted effect of over 65% in size
Method in brief: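 Using 20nM recombinant human CYP3A4 in potassium phosphate (200mM), substrate Luciferin-PPXE at 25uM, luminescent luciferin detection followed a 60-min RT NADPH reaction; data scaled to 57 uM ketoconazole.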

[8] = target: Dual specificity protein kinase CLK4 (Homo sapiens) (UniProt Q9HAZ1); assay: qHTS Assay for Inhibitors of CDC-like Kinase 4 (Kinase-Glo Assay) (AID 1770); settings: recombinant Clk4, Kinase-Glo ATP depletion luminescence; series mostly up to 66.7 µM; further: nearly all actives have a fitted effect of over 65% in size; further: potency means the concentration at half of the fitted maximal effect
Method in brief: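 25 nM Clk4 with 100 uM RS repeat peptide and 1 uM ATP (final) in Tris pH7.5, 10 mM MgCl2, 4.5 h at room temperature. Remaining ATP measured by Kinase-Glo luciferase luminescence.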

[9] = target: Dual specificity protein kinase CLK4 (Homo sapiens) (UniProt Q9HAZ1); assay: qHTS Assay for Inhibitors of CDC-like Kinase 4 (ADP-Glo Assay) (AID 1771); settings: recombinant CLK4, ADP-Glo luminescence; series mostly up to 80 µM; further: nearly all actives have a fitted effect of over 70% in size; further: potency means the concentration at half of the fitted maximal effect
Method in brief: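 ADP production was read by ADP-Glo luminescence after residual ATP depletion, following 1 h room-temperature reaction of 25 nM Clk4, 1 uM ATP and 100 uM RS peptide with MgCl2, EGTA, DTT and Triton X-100.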

[10] = target: Dual specificity protein kinase CLK4 (Homo sapiens) (UniProt Q9HAZ1); assay: qHTS Assay for Inhibitors of CDC-like Kinase 4 (ADP-FP Assay) (AID 1795); settings: Transcreener ADP fluorescence polarization; series mostly up to 50 µM; further: nearly all actives have a fitted effect of over 60% in size; further: potency means the concentration at half of the fitted maximal effect;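 on activity change, negative = inhibition: recombinant human CLK4 phosphorylating RS repeat peptide at 1 µM ATP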
Method in brief: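 Recombinant Clk4 (6.25 nM) phosphorylated 100 uM RS repeat peptide with 1 uM ATP in 25 mM Tris pH 7.5, 10 mM MgCl2, 0.5 mM EGTA, 2.5 mM DTT, 0.01% Triton X-100 for 1 h. ADP was detected by Transcreener ADP2 competitive fluorescence polarization after 30 min at room temperature.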

[11] = target: Ubiquitin carboxyl-terminal hydrolase 1 (Homo sapiens) (UniProt O94782); assay: Inhibitors of USP1/UAF1: Pilot qHTS (AID 504865); settings: purified USP1/UAF1, Ub-rhodamine cleavage fluorescence; series mostly up to 54.9 µM;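 further: rhodamine fluorescence freed from ubiquitin-rhodamine substrate followed over time; top concentration of the series differs between compounds; nearly all actives have a fitted effect of over 35% in size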
Method in brief: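 USP1/UAF1 complex at 1 nM preincubated 15 min at room temperature with compound, then Ub-Rho substrate added at 150 nM final. Fluorescence (480/540 nm) read kinetically in 50 mM HEPES pH 7.8, 0.5 mM EDTA, 1 mM TCEP, 0.1 mg/ml BSA, 0.01% Tween-20.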

[12] = Primary qHTS for small molecule stabilizers of the endoplasmic reticulum resident proteome: Secreted ER Calcium Modulated Protein (SERCaMP) assay (AID 1508630); settings: SH-SY5Y GLuc-SERCaMP (Gaussia luciferase released on ER calcium loss) secretion, thapsigargin, luminescence; series mostly up to 38.4 µM
Method in brief: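 The SH-SY5Y reporter protocol was run at 3 concentrations up to 38.3 uM (primary) or 11 concentrations (follow-up): 16 h compound, 100 nM thapsigargin for 4 h, then extracellular luciferase luminescence.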

[13] = target: Cytochrome P450 1A2 (Homo sapiens) (UniProt P05177); assay: p450-cyp1a2 (AID 410; calls by dose curve; further: potency means the concentration at half of the fitted maximal effect); settings: recombinant CYP1A2, luciferin-ME demethylation, luminescence; series mostly up to 57 µM
Method in brief: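 Luminescent demethylation readout: Luciferin-ME (100uM, equal to Km) turned over by 20nM CYP1A2 for 60 min at room temperature after NADPH regeneration addition, following 10 min compound preincubation. Normalization used 57 uM furafylline as full inhibition.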

[14] = Stat Signaling Pathway (AID 446; active means well fitted curve in either direction with a large enough effect, not every such curve was filed as active;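 further: ME-180 cervical cancer cells given 40 pM IL-6 alongside compound; SIE-controlled beta-lactamase reporter measured as 460/530 nm FRET emission ratio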); settings: ME-180 SIE beta-lactamase reporter, IL-6 stimulated, 5 h; at 7.69 µM (top of the series) unless noted
Method in brief: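 Overnight-plated ME-180 cells bearing a STAT Inducible Element beta-lactamase reporter; 5 h co-exposure to compound and 40 pM IL-6; values normalized to 300 pM IL-6 and 125 nM JAK inhibitor controls.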

[15] = NFAT Signaling Pathway (AID 444; active means well fitted curve in either direction with a large enough effect, not every such curve was filed as active;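 further: carbachol stimulus at about its EC50 of 1 µM final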); settings: Jurkat NFAT-bla M1, carbachol, beta-lactamase ratio, 5 h; at 7.69 µM (top of the series) unless noted
Method in brief: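 Read-out: CCF4 FRET ratio (460 nm/530 nm) after 1 h RT dye loading, used for %activity and AC50 from titration series. Cells: Jurkat NFAT-β-lactamase/M1 line, treated with compound plus 1 uM carbachol for 5 h, 37 °C.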

[16] = target: Cytochrome P450 3A4 (Homo sapiens) (UniProt P08684); assay: qHTS Assay for Inhibitors and Substrates of Cytochrome P450 3A4 (AID 884); settings: recombinant CYP3A4, Luciferin-PPXE luminescence; series mostly up to 57.1 µM; further: nearly all actives have a fitted effect of over 50% in size; further: potency means the concentration at half of the fitted maximal effect
Method in brief: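 Luminescent readout of luciferin produced by CYP3A4 (20 nM) dealkylation of Luciferin-PPXE, 25 uM (its KM). NADPH-driven reaction ran 60 min at RT after 10 min compound preincubation; data scaled to 57 uM ketoconazole as 100% inhibition.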

[17] = target: Cytochrome P450 2C19 (Homo sapiens) (UniProt P33261); assay: qHTS Assay for Inhibitors and Substrates of Cytochrome P450 2C19 (AID 899); settings: recombinant CYP2C19, luciferin-H EGE luminescence; series mostly up to 57.1 µM; further: nearly all actives have a fitted effect of over 60% in size
Method in brief: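 Reactions contain 5nM enzyme, 10uM Luciferin-H EGE (KM) and 50mM KPO4; compound preincubates 10 min at 37C, NADPH regeneration starts turnover for 60 min. Luminescence after detection reagent gives activity.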

[18] = qHTS Assay for Identification of Small Molecule Agonists for Hypoxia Response Element Signaling Pathway (AID 914; active means well fitted activation curve with a large enough effect in the signal ratio, with a control signal flat, not every such curve was filed as active; the % refers to the signal ratio; further: potency means the concentration at half of the fitted maximal effect); settings: ME-180 (cervical carcinoma) HRE-bla reporter, beta-lactamase ratio, CoCl2, 17 h; activation: stronger effect = higher value
Method in brief: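 AC50 values come from titration-series %Activity, taken as the 460/530nm ratio of CCF4 fluorescence (excitation 405nm). CellSensor HRE-bla ME-180 cells were treated 17 hours at 37 C with compound plus an EC50 level of CoCl2.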

Sequence of Glucocorticoid receptor (Homo sapiens) (P04150 whole entry, looked up, the tested form may be a part): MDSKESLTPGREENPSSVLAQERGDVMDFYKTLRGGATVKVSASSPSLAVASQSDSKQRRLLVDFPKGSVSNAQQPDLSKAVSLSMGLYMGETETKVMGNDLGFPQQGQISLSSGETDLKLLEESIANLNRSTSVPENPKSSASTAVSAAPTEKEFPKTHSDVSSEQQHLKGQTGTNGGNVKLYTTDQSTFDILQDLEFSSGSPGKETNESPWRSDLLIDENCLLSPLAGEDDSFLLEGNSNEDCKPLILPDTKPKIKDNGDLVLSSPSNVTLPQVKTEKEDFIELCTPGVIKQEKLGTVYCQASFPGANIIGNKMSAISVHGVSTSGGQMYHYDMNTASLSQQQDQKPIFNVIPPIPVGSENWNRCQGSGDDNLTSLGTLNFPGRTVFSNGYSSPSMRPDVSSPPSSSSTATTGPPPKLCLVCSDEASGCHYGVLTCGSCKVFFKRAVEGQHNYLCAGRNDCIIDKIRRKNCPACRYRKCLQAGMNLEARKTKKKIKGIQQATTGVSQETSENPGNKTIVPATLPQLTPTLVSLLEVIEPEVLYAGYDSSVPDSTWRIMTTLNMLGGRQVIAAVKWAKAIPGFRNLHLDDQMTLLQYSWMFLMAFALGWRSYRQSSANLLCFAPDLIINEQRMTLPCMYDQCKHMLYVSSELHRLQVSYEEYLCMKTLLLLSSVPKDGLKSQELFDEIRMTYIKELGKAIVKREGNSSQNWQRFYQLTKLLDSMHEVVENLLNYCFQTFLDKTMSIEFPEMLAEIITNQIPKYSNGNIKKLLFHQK
Sequence of Lysosomal acid glucosylceramidase (Homo sapiens) (P04062 whole entry, looked up): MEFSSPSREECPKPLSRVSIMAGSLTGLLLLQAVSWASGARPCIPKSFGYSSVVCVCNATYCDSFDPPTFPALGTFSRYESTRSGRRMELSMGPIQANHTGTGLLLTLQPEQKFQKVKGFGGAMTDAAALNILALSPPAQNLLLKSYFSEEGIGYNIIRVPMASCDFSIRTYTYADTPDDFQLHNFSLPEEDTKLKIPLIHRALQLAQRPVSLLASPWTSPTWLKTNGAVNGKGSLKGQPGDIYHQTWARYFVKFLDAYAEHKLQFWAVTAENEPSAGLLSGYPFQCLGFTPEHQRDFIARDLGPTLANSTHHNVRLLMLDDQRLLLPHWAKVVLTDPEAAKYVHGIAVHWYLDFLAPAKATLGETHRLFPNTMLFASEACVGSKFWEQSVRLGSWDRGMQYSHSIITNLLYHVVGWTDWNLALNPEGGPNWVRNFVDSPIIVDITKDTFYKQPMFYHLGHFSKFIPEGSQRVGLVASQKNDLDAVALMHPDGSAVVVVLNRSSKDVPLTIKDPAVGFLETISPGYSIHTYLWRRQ
Sequence of Dual specificity protein kinase CLK4 (Homo sapiens) (Q9HAZ1 whole entry, looked up): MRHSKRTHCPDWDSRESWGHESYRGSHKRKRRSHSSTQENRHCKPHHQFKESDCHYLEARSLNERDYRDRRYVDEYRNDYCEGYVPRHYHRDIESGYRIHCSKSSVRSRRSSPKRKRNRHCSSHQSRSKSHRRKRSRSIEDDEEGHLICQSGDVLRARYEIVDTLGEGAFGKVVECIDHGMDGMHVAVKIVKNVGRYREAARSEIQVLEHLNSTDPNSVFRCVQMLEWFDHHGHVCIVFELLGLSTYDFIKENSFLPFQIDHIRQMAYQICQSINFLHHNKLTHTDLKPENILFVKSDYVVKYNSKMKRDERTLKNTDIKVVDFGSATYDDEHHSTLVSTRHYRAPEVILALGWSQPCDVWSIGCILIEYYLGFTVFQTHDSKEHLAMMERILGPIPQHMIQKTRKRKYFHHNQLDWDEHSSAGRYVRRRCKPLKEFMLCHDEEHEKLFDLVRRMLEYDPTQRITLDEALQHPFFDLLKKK
Sequence of Ubiquitin carboxyl-terminal hydrolase 1 (Homo sapiens) (O94782 whole entry, looked up): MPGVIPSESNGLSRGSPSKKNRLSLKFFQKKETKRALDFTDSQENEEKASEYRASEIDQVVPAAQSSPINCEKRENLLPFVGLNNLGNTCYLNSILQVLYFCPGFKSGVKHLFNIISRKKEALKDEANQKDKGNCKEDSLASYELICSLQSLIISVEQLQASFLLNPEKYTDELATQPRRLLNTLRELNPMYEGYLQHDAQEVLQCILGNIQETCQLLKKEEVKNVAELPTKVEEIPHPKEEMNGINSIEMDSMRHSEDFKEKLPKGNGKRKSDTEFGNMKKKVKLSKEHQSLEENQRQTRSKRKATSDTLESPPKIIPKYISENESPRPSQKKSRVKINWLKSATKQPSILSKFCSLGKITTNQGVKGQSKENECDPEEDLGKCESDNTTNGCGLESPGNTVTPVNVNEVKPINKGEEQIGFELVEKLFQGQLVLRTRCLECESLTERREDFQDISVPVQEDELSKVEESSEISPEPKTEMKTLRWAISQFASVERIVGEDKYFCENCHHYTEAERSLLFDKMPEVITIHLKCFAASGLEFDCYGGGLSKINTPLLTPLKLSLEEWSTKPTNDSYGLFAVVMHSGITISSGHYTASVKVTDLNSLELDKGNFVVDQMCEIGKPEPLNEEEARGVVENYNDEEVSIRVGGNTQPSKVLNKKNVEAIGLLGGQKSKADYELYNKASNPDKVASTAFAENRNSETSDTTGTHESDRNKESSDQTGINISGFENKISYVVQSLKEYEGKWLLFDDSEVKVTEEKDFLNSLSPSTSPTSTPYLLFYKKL
Sequence of Cytochrome P450 1A2 (Homo sapiens) (P05177 whole entry, looked up): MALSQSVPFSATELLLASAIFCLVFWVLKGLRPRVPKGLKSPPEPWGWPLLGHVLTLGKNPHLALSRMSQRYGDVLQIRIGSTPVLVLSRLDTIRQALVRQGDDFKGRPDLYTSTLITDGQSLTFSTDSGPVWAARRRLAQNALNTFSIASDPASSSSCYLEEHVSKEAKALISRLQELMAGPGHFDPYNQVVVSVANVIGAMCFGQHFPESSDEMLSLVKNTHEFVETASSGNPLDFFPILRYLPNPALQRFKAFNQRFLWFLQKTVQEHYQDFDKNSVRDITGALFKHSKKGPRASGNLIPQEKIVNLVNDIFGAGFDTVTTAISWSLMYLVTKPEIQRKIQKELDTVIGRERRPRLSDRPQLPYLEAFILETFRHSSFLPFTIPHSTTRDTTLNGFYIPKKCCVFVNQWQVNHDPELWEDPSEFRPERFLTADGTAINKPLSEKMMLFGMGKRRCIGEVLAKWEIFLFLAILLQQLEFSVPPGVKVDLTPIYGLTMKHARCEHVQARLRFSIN
Sequence of Cytochrome P450 3A4 (Homo sapiens) (P08684 whole entry, looked up): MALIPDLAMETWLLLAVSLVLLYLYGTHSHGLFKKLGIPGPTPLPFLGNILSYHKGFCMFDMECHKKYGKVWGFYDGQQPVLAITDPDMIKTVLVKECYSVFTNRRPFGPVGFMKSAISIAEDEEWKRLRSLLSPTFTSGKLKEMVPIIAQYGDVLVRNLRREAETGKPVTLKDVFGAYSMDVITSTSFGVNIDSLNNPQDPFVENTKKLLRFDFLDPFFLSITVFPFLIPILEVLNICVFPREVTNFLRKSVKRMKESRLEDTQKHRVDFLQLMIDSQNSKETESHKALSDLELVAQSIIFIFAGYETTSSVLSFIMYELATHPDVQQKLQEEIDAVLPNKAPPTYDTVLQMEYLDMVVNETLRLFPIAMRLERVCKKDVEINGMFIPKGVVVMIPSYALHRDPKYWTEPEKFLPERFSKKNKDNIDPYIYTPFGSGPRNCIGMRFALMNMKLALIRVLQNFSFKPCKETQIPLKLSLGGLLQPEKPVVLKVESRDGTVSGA
Sequence of 3',5'-cyclic-AMP phosphodiesterase 4B (Homo sapiens) (Q07343 whole entry, looked up): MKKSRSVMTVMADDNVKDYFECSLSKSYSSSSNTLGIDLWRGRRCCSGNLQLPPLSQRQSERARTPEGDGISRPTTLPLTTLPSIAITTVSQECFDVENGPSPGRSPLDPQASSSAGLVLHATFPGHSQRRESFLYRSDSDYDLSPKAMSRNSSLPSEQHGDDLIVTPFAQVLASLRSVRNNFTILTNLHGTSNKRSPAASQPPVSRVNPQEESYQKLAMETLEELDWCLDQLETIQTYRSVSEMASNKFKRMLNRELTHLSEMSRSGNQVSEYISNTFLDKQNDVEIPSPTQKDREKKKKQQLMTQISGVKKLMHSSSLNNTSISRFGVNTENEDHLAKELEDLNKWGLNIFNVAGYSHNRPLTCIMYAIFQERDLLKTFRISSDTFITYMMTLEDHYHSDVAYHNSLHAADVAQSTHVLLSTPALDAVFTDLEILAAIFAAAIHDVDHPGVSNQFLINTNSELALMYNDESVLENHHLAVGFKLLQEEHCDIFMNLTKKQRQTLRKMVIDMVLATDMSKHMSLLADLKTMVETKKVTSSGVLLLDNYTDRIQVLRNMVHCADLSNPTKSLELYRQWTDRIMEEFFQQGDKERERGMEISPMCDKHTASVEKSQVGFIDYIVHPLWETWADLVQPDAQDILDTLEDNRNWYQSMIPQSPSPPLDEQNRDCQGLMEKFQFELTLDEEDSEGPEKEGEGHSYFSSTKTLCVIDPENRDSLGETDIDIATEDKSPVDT
Sequence of Cytochrome P450 2C19 (Homo sapiens) (P33261 whole entry, looked up): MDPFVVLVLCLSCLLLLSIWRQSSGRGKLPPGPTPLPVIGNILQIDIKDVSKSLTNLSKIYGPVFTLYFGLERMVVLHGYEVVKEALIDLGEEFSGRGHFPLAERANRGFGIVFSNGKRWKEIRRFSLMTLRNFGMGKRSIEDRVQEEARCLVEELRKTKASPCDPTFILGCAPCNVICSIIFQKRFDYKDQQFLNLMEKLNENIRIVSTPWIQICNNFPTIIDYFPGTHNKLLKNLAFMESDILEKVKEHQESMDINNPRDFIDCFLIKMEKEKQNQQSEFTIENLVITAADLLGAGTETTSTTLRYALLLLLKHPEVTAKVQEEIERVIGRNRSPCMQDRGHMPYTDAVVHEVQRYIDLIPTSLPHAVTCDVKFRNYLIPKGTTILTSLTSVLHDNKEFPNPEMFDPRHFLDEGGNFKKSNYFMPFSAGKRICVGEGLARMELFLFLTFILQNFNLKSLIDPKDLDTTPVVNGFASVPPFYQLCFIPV

SMILES	Potency [1]	activity change, negative = inhibition [2]	Potency [3]	Potency [4]	Potency [5]	Potency [6]	Potency [7]	Potency [8]	Potency [9]	Potency [10]	Potency [11]	outcome [12]	Potency [13]	activity, negative = inhibition [14]	activity change, negative = inhibition [15]	Potency [16]	Potency [17]	Potency [18]
CN(C)c1ncc2nc(-c3cccs3)c(=O)n(Cc3cccs3)c2n1	> 11.4 µM	21.5%	> 9.22 µM	> 46 µM	inactive	inactive	inactive	inactive	inactive	inactive	inactive	inactive						
COc1cccc(Nc2ncc3nc(CCc4ccccc4)c(=O)n(Cc4cccs4)c3n2)c1	> 11.4 µM		> 9.22 µM	> 46 µM	inactive	inactive	inactive	inactive	inactive	inactive	inactive	inactive	3.16 µM (active)	-28.9%				
CCNc1ncc2nc(-c3ccc(Cl)cc3)c(=O)n(Cc3ccc(F)cc3)c2n1	> 11.4 µM		> 9.22 µM	> 46 µM	inactive			inactive	inactive	inactive	inactive	inactive	12.6 µM (active)		-1.59%	inactive	inactive	0.1 µM (active)
COc1ccc(Oc2ncc3nc(-c4ccc(F)cc4)c(=O)n(Cc4cccs4)c3n2)cc1	> 11.4 µM		> 9.22 µM	> 46 µM	inactive	inactive	inactive	inactive	inactive	inactive	inactive	inactive	5.01 µM (active)	-8.36%	-29.2%			
COc1ccc(-c2nc3cnc(N4CCOCC4)nc3n(CCc3ccccc3)c2=O)cc1	> 11.4 µM		> 9.22 µM	> 46 µM	inactive	inactive		inactive	inactive	inactive	inactive	inactive	10 µM (active)	92.5% [activator] (active)	119% [activator] (active)			1.26 µM (active)
CS(=O)(=O)Nc1cccc(-c2ccc3ncnc(N4CCOCC4)c3c2)c1	> 11.4 µM		> 46 µM	> 46 µM	inactive		inactive	7.94 µM (active)	6.31 µM (active)	7.08 µM (active)	inactive	inactive	12.6 µM (active)	-11.8%		7.94 µM (active)		
COc1ccc(-n2c(=O)c(-c3cccs3)nc3cnc(Nc4ccccc4)nc32)cc1	> 11.4 µM	-7.98%	> 9.22 µM	> 46 µM	inactive	inactive		inactive	inactive	inactive	inactive	inactive		-8.99%				

Source: PubChem BioAssay (NCATS)
